From PubChem BioAssay
Sampled rows, rich in hits. Any-hit rate of the full collection: about 4.1%.
MBD2 inh: inhibitors of human MBD2 binding to methylated oligonucleotide | Q9UBB5 | inhibition, % at 4.4 µM | hit rate 0.31% among 370,000 | TR-FRET; in the data active = inhibition above about 13%
UHRF1 binding: UHRF1 methyl-DNA binding inhibition; Q96T88; UHRF1 binding to methylated oligo, TR-FRET; inhibition, % at 4.4 µM; hit rate 0.75% among 370,000; in the data active = inhibition above about 21%;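 note: UHRF1 SRA domain binding a hemimethylated CpG hairpin DNA probe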
Target sequence (Q96T88 whole entry, looked up, the tested form may be a part): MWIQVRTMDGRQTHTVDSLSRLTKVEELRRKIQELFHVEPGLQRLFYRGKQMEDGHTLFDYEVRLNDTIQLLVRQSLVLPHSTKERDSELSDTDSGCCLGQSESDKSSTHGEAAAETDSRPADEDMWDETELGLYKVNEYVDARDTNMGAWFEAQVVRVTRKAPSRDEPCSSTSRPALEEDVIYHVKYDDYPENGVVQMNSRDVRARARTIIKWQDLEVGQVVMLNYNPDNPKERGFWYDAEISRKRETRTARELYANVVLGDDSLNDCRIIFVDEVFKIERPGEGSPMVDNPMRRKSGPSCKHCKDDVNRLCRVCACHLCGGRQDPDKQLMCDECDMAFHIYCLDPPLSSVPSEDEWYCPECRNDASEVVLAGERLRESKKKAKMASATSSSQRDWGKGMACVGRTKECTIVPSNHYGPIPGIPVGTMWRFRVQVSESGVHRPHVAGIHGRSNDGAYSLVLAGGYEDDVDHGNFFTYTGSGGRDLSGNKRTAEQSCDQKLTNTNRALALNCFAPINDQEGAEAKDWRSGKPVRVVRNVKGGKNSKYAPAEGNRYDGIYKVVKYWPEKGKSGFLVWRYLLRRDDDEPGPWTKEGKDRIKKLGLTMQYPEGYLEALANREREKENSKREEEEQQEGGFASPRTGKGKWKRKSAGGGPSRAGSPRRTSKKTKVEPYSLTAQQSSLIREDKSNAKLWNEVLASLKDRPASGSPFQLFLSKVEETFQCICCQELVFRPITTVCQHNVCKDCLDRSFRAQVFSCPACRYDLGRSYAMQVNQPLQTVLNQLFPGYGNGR
rCAG RNA binder: molecules binding r(CAG) RNA repeats; inhibition, % at 3 µM; AID 651821; r(CAG) RNA repeat, TO-PRO-1 dye displacement fluorescence; hit rate 1.3% among 370,000;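 active = inhibition above the plate cutoff, the mean of all test compounds on that plate plus 3 SD, cut at about 35% in these data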;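 note: higher means more dye released from RNA so lower well fluorescence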
ABHD5 PLIN5 PPI: blocks binding of human ABHD5 to perilipin-5; hit rate 0.78% among 360,000; inhibition, % at 4 µM; Split G. princeps luciferase complementation, luminescence, 4 h;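 active = inhibition above the mean inhibition across every tested compound plus 3 SD, cut at about 22% in these data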
LEDGF integ inh: blocks HIV-1 LEDGF/p75-dependent DNA integration; TR-FRET IN-LEDGF/p75 DNA integration, Eu/Cy5; hit rate 0.64% among 370,000; AID 743269; inhibition, % at 3.7 µM;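 active = inhibition above the screen-wide mean plus 3 SD, cut at about 13% in these data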;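 note: signal is the Cy5 over europium emission ratio at 671 and 618 nm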
PRMT1 FP inh: PRMT1 (human) inhibition, primary screen. Q99873. recombinant PRMT1, activity-based probe fluorescence polarization. inhibition, % at 2.79 µM. hit rate 1.3% among 370,000. AID 652257;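 active = inhibition above about 21% made by adding two undisclosed values, limit read from the data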
rCAG bind conf: r(CAG) RNA repeat binding, confirmation; TO-PRO-1 dye displacement fluorescence; shares compounds with rCAG RNA binder; hit rate 70% among 4,300; inhibition, % at 3 µM;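 active = inhibition above a per-plate cutoff, the mean inhibition of sample wells plus 3 SD, cut at about 35% in these data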;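 note: loss of TO-PRO-1 fluorescence as compound displaces dye from 1x1 AA loop RNA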
DNA CAG counter: DNA CAG dye complex inhibition counter-screen | d(CAG) DNA oligo TO-PRO-1 dye displacement, fluorescence | hit rate 94% among 4,300 | shares compounds with rCAG RNA binder | AID 652068 | inhibition, % at 3 µM;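 active = inhibition above its plate's cutoff, the mean test-well inhibition plus 3 SD, cut at about 4.8% in these data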;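 note: hits displace the dye from DNA and so lower well fluorescence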
Large screens that a line does not name were inactive (follow-up assays come after a bar, where shown).

Nc1ccc(C(=O)N/N=C\c2cc(N=Nc3cccc4ccccc34)ccc2O)cc1	rCAG RNA binder 39.1 | rCAG bind conf inactive | DNA CAG counter 15.2
CN(C)CCNC(=O)c1cc2c(s1)-c1ccc(Cl)cc1SC2	none
CCN(CC)c1nc(Nc2ccc(Cl)cc2)nc(OCC#N)n1	rCAG RNA binder 51 | rCAG bind conf inactive | DNA CAG counter inactive
Cc1ccc(S(=O)(=O)N2[C@@H](c3ccc(Br)cc3)C(C(=O)O)=CC[C@H]2c2ccc3c(c2)OCO3)cc1	rCAG RNA binder 67 | rCAG bind conf 60 | DNA CAG counter 23
C[C@@H]1CCCN1c1cccc2c1S(=O)(=O)N1CC[C@@H](C1)O2	none (no result: ABHD5 PLIN5 PPI)
C[C@@H]1C=CCCO[C@]12C(=O)N(Cc1ccc(Br)cc1)c1cccc(Br)c12	none (no result: ABHD5 PLIN5 PPI)
COC(=O)[C@]12C[C@H](CC(=O)N3CCN(C(=O)c4ccco4)CC3)C(=O)N(Cc3ccc(Cl)cc3Cl)C1=C[C@H](C1CCCC1)O[C@@H]2C	none (no result: ABHD5 PLIN5 PPI)
Cc1ccc(C)n1NC(=O)c1ccccc1O	rCAG RNA binder 36.4 | rCAG bind conf inactive | DNA CAG counter 12.6
NS(=O)(=O)c1ccc(N=Nc2c(O)c(C(=O)O)cc3ccccc23)cc1	rCAG RNA binder 46.1 | rCAG bind conf 48.0 | DNA CAG counter 25.7
Cc1ccc(-c2nnc(SCC(=O)c3ccc(O)c(O)c3)n2-c2ccc(Cl)cc2)cc1	rCAG RNA binder 40.9 (no result: ABHD5 PLIN5 PPI) | rCAG bind conf 42.6 | DNA CAG counter 17.4
Cc1ccc2c(c1)C1CS(=O)(=O)N(C3CCCC3)C(=O)N1C2 (configuration not stated)	none (no result: ABHD5 PLIN5 PPI)
Nc1cccc2[nH]c(C(F)(F)F)nc12	rCAG RNA binder 70 | rCAG bind conf 61 | DNA CAG counter 33
O=C(Cc1nnc(NC(=O)Nc2ccc(F)cc2)s1)Nc1ccccc1	rCAG RNA binder 38 | rCAG bind conf inactive | DNA CAG counter 15
Cc1noc(NS(=O)(=O)c2ccc(NC(=O)CCCOc3ccc(Cl)cc3Cl)cc2)c1C	rCAG RNA binder 86.8 | rCAG bind conf 73.2 | DNA CAG counter 37.6
COc1ccc(CN(CC2CCC(C(=O)O)CC2)C(=S)Nc2ccc(C)c(Cl)c2)cc1 (configuration not stated)	rCAG RNA binder 35 | rCAG bind conf inactive | DNA CAG counter 5.8
CCN(C(=O)CSc1nc2cc(C(=O)O)ccc2c(=O)n1Cc1ccccc1)c1ccccc1	rCAG RNA binder 38.2 | rCAG bind conf 53.3 | DNA CAG counter 15.9
COc1cc(NS(=O)(=O)c2ccc(NC(=S)NC(=O)C3CCCC3)cc2)nc(OC)n1	rCAG RNA binder 44.5 | rCAG bind conf inactive | DNA CAG counter 10.2
COC(=O)c1cc2c(c3c4cc(F)ccc4n(S(=O)(=O)c4ccc(C)cc4)c13)C(=O)N(Cc1ccccc1)C2	none (no result: ABHD5 PLIN5 PPI)
COc1ccc(N2CCN(S(=O)(=O)c3ccc(OC)cc3)CC2)cc1	none
CC(=O)c1cccc(-c2ccc3c(c2)C(C)(Cc2ccccc2C#N)C(=O)N3)c1 (configuration not stated)	none
Cc1ccccc1NC(=O)CN1C(=O)N/C(=C\c2ccccc2OCc2ccc(C(=O)O)cc2)C1=O	rCAG RNA binder 42.7 | rCAG bind conf inactive | DNA CAG counter 7.8
Cc1cc2[nH]c3ccccc3c2c(C)n1	none
O=C(O)c1ccc(Cl)c(S(=O)(=O)Nc2ccccc2C(=O)Nc2ccc(Cl)cc2)c1	rCAG RNA binder 45 | rCAG bind conf 46 | DNA CAG counter 17
CCOC(=O)c1sc(-c2ccc(OC)cc2)cc1NC(C)=O	none
Cc1nc2sc3c(c2c(=O)n1N)CCC3	none
CC(C)=CC(=O)NCC1CCN(C(=O)C(=O)c2cc3ccccc3o2)CC1	none (no result: ABHD5 PLIN5 PPI)
COc1ccc(Cn2cc(COC(=O)NCCc3c[nH]c4ccccc34)nn2)cc1	none (no result: ABHD5 PLIN5 PPI)
CCOC(=O)C1=C(CSc2nc3c(cc2C#N)CN(C)CC3)OC(N)=C(C#N)C1c1ccc(Cl)cc1 (configuration not stated)	rCAG RNA binder 34.8 | rCAG bind conf inactive | DNA CAG counter 11.0
Cc1ccc(-c2csc(NC(=O)CSc3nc(C)cc(=O)[nH]3)n2)cc1	rCAG RNA binder 56 (no result: ABHD5 PLIN5 PPI) | rCAG bind conf 54 | DNA CAG counter 19
CCCCCCCCN1C(=O)[C@@H](CC(=O)N2CCSCC2)C[C@@]2(C(=O)OC)C1=C[C@H](C(C)C)O[C@@H]2C1CC1	none (no result: ABHD5 PLIN5 PPI)
CCOC(=O)c1ccccc1NC(=O)Cc1c(C(=O)O)n(C)c2ccccc12	rCAG RNA binder 37 | rCAG bind conf inactive | DNA CAG counter inactive
CCN(CC)S(=O)(=O)c1cc(NS(=O)(=O)c2cccc(Cl)c2Cl)ccc1C	rCAG RNA binder 42 | rCAG bind conf 41 | DNA CAG counter 12
O=C1c2ccccc2C(O)(c2ccccc2)N1c1ccc([N+](=O)[O-])cc1Cl (configuration not stated)	rCAG RNA binder 40 | rCAG bind conf 40 | DNA CAG counter 10
Cn1c(NC(=O)c2ccccc2)cc(=O)n(C)c1=O	none
O=C1NN(c2ccc(Cl)c(Cl)c2)C(=O)/C1=C/c1ccc(-c2ccccc2C(=O)O)o1	rCAG RNA binder 73 | rCAG bind conf 67 | DNA CAG counter 26
COc1cc2[nH]c(=S)nc(Nc3ccc(NC(C)=O)cc3)c2cc1OC	rCAG RNA binder 37 | rCAG bind conf inactive | DNA CAG counter 6.4
Cn1ncc2c(Nc3ccc(Br)cc3)nc(Nc3ccc(Br)cc3)nc21	rCAG RNA binder 49 | rCAG bind conf inactive | DNA CAG counter 13
Cc1ccc(C(C)C)c(OCC(=O)NS(=O)(=O)c2ccc(Cl)cc2)c1	rCAG RNA binder 51 | rCAG bind conf 36 | DNA CAG counter 7.0
COc1ccc(NC(=O)OCCN2CCCC23CCC(c2ccccc2)CC3)cc1 (configuration not stated)	none (no result: rCAG RNA binder, ABHD5 PLIN5 PPI)
O=C(CSc1nc2ccccc2[nH]1)Nc1nc(-c2cccc(Br)c2)cs1	rCAG RNA binder 58 | rCAG bind conf 43 | DNA CAG counter 21
CN(CCOC(=O)c1cccs1)C1CN(Cc2cn(Cc3ccccc3Cl)nn2)S(=O)(=O)C1 (configuration not stated)	none (no result: ABHD5 PLIN5 PPI)
CCCCCNC(=O)[C@@H]1CSC2c3ccccc3C(=O)N21 (some centres not stated)	none
